# Measured values: PubChem BioAssay AID504545 (Broad Institute, 2011)
# Results with a measured potency or affinity are listed apart. Records with an inconclusive call do not appear. Calls of active or inactive are those of the source. No rule for the calls is given here.
# Target: Cyclin-dependent kinase 5 activator 1 (Homo sapiens) + Cyclin-dependent kinase 5 (Homo sapiens) (UniProt Q15078+Q00535)
# Test: CDK5/p35 kinase inhibitors, dose response, biochemical, cherry-picked samples, set 2 (AID 504545)
# Conditions: biochemical plate reader; series mostly up to 30 µM
# Sequence of Cyclin-dependent kinase 5 activator 1 (Homo sapiens) + Cyclin-dependent kinase 5 (Homo sapiens) (Q00535 whole entry, looked up): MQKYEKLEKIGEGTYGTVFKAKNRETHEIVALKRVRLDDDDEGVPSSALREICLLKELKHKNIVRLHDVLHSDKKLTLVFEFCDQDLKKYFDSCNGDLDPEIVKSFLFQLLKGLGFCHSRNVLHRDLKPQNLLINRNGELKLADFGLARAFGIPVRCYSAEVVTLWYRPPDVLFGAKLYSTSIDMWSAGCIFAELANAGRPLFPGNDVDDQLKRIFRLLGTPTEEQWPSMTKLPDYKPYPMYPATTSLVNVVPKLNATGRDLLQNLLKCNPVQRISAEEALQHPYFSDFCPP
# Sequence of Cyclin-dependent kinase 5 activator 1 (Homo sapiens) + Cyclin-dependent kinase 5 (Homo sapiens) (Q15078 whole entry, looked up): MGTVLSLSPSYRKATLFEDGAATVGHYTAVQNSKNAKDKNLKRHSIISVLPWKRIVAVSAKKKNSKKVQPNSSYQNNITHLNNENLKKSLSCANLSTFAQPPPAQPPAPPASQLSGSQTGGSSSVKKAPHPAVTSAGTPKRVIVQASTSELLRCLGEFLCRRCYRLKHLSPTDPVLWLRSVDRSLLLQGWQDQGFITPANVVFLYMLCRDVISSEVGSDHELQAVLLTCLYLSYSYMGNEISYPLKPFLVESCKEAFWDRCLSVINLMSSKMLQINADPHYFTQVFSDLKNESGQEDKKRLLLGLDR
row,SMILES,outcome
1,Nc1ccc(CC2=NCCN2)cc1,inactive
2,NC(=O)c1c(Br)n(C2OC(CO)C(O)C2O)c2ncnc(N)c12 (centres undefined),inactive
3,COc1cc2c(ccc3c4cc(OC)c(OC)cc4c[n+](C)c23)cc1O,inactive
4,Nc1ncnc2c1ccn2[C@@H]1O[C@H](CO)[C@@H](O)[C@H]1O,inactive
